NFkB SMM: binders of human NF-kappa-B p105 | AID 624139 | P19838 | calls only | Small molecule microarray, anti-His fluorescence binding | 1.3% of 17,000 active;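 active means spot fluorescence over background significantly raised, with a chance value under 7% in all four replicate spots of the compound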;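 further: probe protein is his-tagged human p50 processed subunit at 1 µg/ml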
Myc binder: c-Myc (human) binding; AID 624141; 1.5% of 17,000 active; small molecule microarray, His-c-Myc binding, anti-His fluorescence; calls only;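 active means spot fluorescence over background with P-value below 7% in all four replicate spots, showing protein binding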
STAT3 binder: STAT3 (human) binding; P40763; Small molecule microarray, His-STAT3 binding, anti-His fluorescence; calls only; 0.2% of 17,000 active;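 active means compounds whose four printed spots each show fluorescence over background unusually high for their array block, chance value under 7%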
mut p53 SMM: binders of human mutant p53. small molecule microarray binding, anti-GST fluorescence. calls only. 0.4% of 17,000 active;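 active means compounds whose four printed spots each glow above background more than chance allows, each with a p-value under 7%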
Calls only; i = inactive; + = active, no number. Only some compounds are listed: those with a hit (about 2.1% of all), similar ones and a draw of the others.

SMILES	NFkB SMM	Myc binder	STAT3 binder	mut p53 SMM
Cc1ccc2c(c1)Cc1c(C(=O)NC3CCCCC3)nn(-c3ccc(Cl)cc3Cl)c1-2	+	i	i	i
CC(=O)c1c(C)n(Cc2ccccc2)c2c(Cl)c(Cl)c(Cl)c(OCC(=O)O)c12	i	i	i	i
CNCC(O)c1ccc(O)c(OC)c1 (configuration not stated)	i	i	i	i
CC(C)[C@H]1C(=O)N2CCC[C@H]2[C@]2(O)O[C@](NC(=O)[C@@H]3C=C4c5cccc6[nH]cc(c56)C[C@H]4N(C)C3)(C(C)C)C(=O)N12	i	i	i	i
O=C(O)C1C2CCC(O2)C1C(=O)NCCc1ccccc1 (configuration not stated)	i	+	i	i
Oc1ccc2c3c1OC1c4[nH]c5c(c4CC4(O)C(C2)N(CC2CC2)CCC314)CC1(O)C2Cc3ccc(O)c4c3C1(CCN2CC1CC1)C5O4 (configuration not stated)	i	i	i	i
CCn1cnc2c(Nc3cccc(Cl)c3)nc(N[C@@H]3CCCC[C@@H]3N)nc21	i	+	i	i
CC[C@@H]1/C=C\C=C\C[C@H](C)[C@@H](O)[C@](C)(O)C(=O)[C@H](C)[C@@H](O)[C@H](C)C(=O)[C@H](C)[C@@H](O)[C@H](C)/C=C/C(=O)O[C@H]2[C@@H](C)[C@@H](CC1)O[C@@]1(CC[C@@H](C)[C@@H](C[C@H](C)O)O1)[C@@H]2C	i	i	i	i
CN1CC(C(=O)N[C@]2(C)O[C@@]3(O)[C@@H]4CCCN4C(=O)[C@H](Cc4ccccc4)N3C2=O)C=C2c3cccc4[nH]cc(c34)C[C@H]21 (some centres not stated)	+	+	i	i
CCC(CO)NC(=O)C1C=C2c3cccc4[nH]cc(c34)CC2N(C)C1 (configuration not stated)	+	+	i	i
CCC(C)[C@H]1C(=O)O[C@H](C(C)C)C(=O)N(C)[C@@H](C(C)C)C(=O)O[C@H](C(C)C)C(=O)N(C)[C@@H](C(C)C)C(=O)O[C@H](C(C)C)C(=O)N1C (some centres not stated)	+	i	i	i
O=C1/C(=C/c2ccccc2)C[C@@]2(O)C3Cc4ccc(O)c5c4[C@@]2(CCN3CC2CC2)[C@H]1O5	i	i	i	i

High-throughput results (PubChem BioAssay)
